Experimental findings from PubChem BioAssay are described below.

Values without a mark were called inactive.

This assay is described as follows: yeast growth modulation, basal conditions, primary screen, YJM789 clinical isolate, OD600, 24 h (AID 1089).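 Note: growth of clinical yeast isolate S. cerevisiae YJM 789 seeded 1000 cells per well; test concentration not given here.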 As to conditions: S. cerevisiae YJM789 growth, higher = more signal, called active from +8 up or from −8 down.
For `C=CCOC(=O)[C@H]1[C@@H]2C(=O)O[C@@H](c3ccccc3)[C@@H](c3ccccc3)N2[C@@H](c2ccc(OCCOC(=O)[C@H]3C[C@H]4C(=O)N5CCC[C@H]5C(=O)N4[C@H]3c3ccc(O)cc3)cc2)[C@]12C(=O)Nc1ccccc12`, the z-score was 1.31. Take `COCCCN1C(=O)[C@@]2(c3ccc([N+](=O)[O-])cc3)CC(=O)N(C3CCCCC3)[C@@H]2c2ccc(CO)cc21`: the z-score is 0.134.

With `CN(C)CCCCCCNC(=O)[C@@H]1C[C@@H]2C(=O)N[C@@H](CCCCN)C(=O)N2[C@@H]1c1cccc(OCCO)c1`, the z-score was -5.46. As for `CC(C)c1ccc(NN2C(C(O)C(c3ccccc3)c3ccccc3)C=CC3C(=O)N(c4ccccc4)C(=O)C32)cc1` (stereo unspecified), the z-score is 0.709.

With `C=C(CCCC)C(=O)CC[C@@H](OC(=O)c1cccnc1)c1ccc(CO)o1`, the z-score was 0.544. The figure for `O=C(NCc1ccccc1)[C@@]1(Cc2ccccc2)N=C(c2ccc(OCCCO)cc2)O[C@H]1c1ccccc1` is 0.46; for `COCCOC(=O)N1C(=O)[C@@]2(c3cc(C#Cc4ccc(OC)cc4)ccc31)[C@H](c1ccccc1OCCO)N1[C@H](c3ccccc3)[C@H](c3ccccc3)OC(=O)[C@H]1[C@@H]2C(=O)N1CCN(c2ncccn2)CC1` it is 3.34; for `O=C1NC(=O)C2C1C=CC(C(O)Cc1ccccc1)N2Nc1ccc(Cl)cc1Cl` (stereo unspecified) it is -4.33. `CCCCN1CC=CC23O[C@@H]4/C=C\CCC(C)OC(=O)C4[C@H]2C(=O)N(CCCCCO)[C@@H]3C1=O` (stereo partly specified): the z-score was -0.402. On to `O=C1[C@H]2C=C(Br)[C@H](C[C@@H]2c2ccccc2)[C@@]12CO2`, for which the z-score was -0.703. On to `CN1C(=O)C2C=CC(C(O)c3cccs3)N(Nc3ccccc3)C2C1=O` (stereo unspecified), for which the z-score was 0.442. As for `COCCOC(=O)N1C(=O)[C@@]2(c3cc(C#CCCO)ccc31)[C@H](C(=O)Nc1nc3ccccc3s1)[C@H]1C(=O)O[C@H](c3ccccc3)[C@H](c3ccccc3)N1[C@@H]2c1ccc(OCCO)cc1`, the figure is 1.58; as for `CC(C)(C)OC(=O)CC[C@@]12N=C(c3ccc(OCCCO)cc3)O[C@@H]1c1ccccc1N(CCS(=O)(=O)c1ccccc1)C2=O`, -0.0877. The figure for `COC(=O)[C@@]1(Cc2ccccc2)[C@H]2c3cc(C(=O)N4CCCC4)n(Cc4nc5ccccc5[nH]4)c3C[C@H]2CN1C(=O)c1ccccc1` is -0.0672. As for `O=C1OCCC/C=C\[C@H]2OC34C=CCN(Cn5nnc6ccccc65)C(=O)[C@H]3N(CCO)C(=O)[C@@H]4C12` (stereo partly specified), the figure is 0.744. `COc1cc2c(cc1O)C(C1CC1)N(Cc1cc3c(cc1Br)OCO3)CC2` (stereo unspecified): the z-score was 0.19. As for `COCCOC(=O)N1C(=O)[C@@]2(c3cc(C#CC4=CCCCC4)ccc31)[C@H](C(=O)N1CCc3cc(OC)c(OC)cc3C1)[C@H]1C(=O)O[C@H](c3ccccc3)[C@H](c3ccccc3)N1[C@@H]2c1ccc(OCCO)cc1`, the figure is 1.34; as for `Cc1ccc(S[C@]2(C(=O)NC(C)C)CC(=O)N(Cc3ccccc3Cl)[C@@H]2c2ccc(CO)cc2I)cc1`, -1.59.

For `COCCOC(=O)N1C(=O)[C@@]2(c3cc(C#CC4=CCCCC4)ccc31)[C@H](C(N)=O)[C@H]1C(=O)O[C@H](c3ccccc3)[C@H](c3ccccc3)N1[C@@H]2c1ccc(OCCO)cc1`, the z-score was 1.44. Regarding `O=C1C2C=CC(C(O)C(c3ccccc3)c3ccccc3)N(n3cnnc3)C2C(=O)N1Cc1ccccc1` (stereo unspecified), the z-score was -0.743. As for `CC(C)(C)OC(=O)CC[C@@]1(C(=O)NCCN2CCOCC2)N=C(c2ccc(OCCCO)cc2)O[C@@H]1c1ccccc1N=[N+]=[N-]`, the figure is -0.174; as for `CN(C)C(=O)[C@@]1(Cc2ccccc2)N=C(c2ccc(OCCCO)cc2)O[C@H]1c1ccccc1N=[N+]=[N-]`, -2.59.

For `Cc1ccc(S[C@]2(C(=O)NCC(F)(F)F)CC(=O)N(C(C)C)[C@@H]2c2ccc(CO)cc2I)cc1`, the z-score is -0.0408.

As to `CCOc1cc(C(O)C2C=CC3C(=O)N(c4ccccc4)C(=O)C3N2Nc2ccccc2)ccc1O` (stereo unspecified), the z-score is 0.881. `C=CCNC(=O)[C@H]1[C@@H]2C(=O)O[C@@H](c3ccccc3)[C@@H](c3ccccc3)N2[C@@H](c2ccc(OCCO)cc2)[C@]12C(=O)N(C(=O)OCCOC)c1ccccc12`: the z-score is 2.07. For the compound `C=CCN1C(=O)[C@@]2(O[C@@H](CCO)[C@H]([Si](C)(C)c3ccc(OC)cc3)[C@H]2C)c2cc(NC(=O)c3ccc(OC)cc3)ccc21`, the z-score was 0.411. The figure for `C[C@]1(C(=O)NC2CC2)c2ccccc2C(=O)N(Cc2cc(C(F)(F)F)cc(C(F)(F)F)c2)[C@H]1c1ccc(CO)cc1` is 0.412; for `CC(C)OC(=O)C=C1C[C@@H](c2ccccc2C(F)(F)F)O[C@@H](c2ccccc2C(F)(F)F)O1` it is -0.317; for `CC(C)(C)OC(=O)CC[C@]1(C(=O)O)N=C(c2ccc(OCCCO)cc2)O[C@H]1c1ccccc1N=[N+]=[N-]` it is 0.0071. The figure for `O=C1OCC=C[C@H]2OC34C=CCN(c5ccc6ccccc6c5)C(=O)[C@H]3N(CCCCCCO)C(=O)[C@@H]4[C@@H]12` (stereo partly specified) is -0.966. Turning to `COc1cc2c(cc1OC)CN(C(=O)[C@H]1[C@@H]3C(=O)O[C@@H](c4ccccc4)[C@@H](c4ccccc4)N3[C@@H](c3ccc(O)cc3)[C@]13C(=O)Nc1ccc(C#CCNC(N)=O)cc13)CC2`, the z-score was 0.485.

As for `C=CCC(OC(C)=O)[C@@H]1[C@@H](N(Cc2cccc3ccccc23)C(=O)c2ccc(-c3ccccc3)cc2)c2cc(OCCCO)ccc2N1C(=O)Cc1ccc(OC)cc1` (stereo partly specified), the z-score was -0.715. For the compound `COC(=O)c1c(CC[C@@H](CO)NC(=O)N2CCC[C@H]2Cn2cc(-c3ccccn3)nn2)oc(C(C)=O)c1C(=O)OC`, the z-score was -0.833.

For the compound `C=CCNC(=O)[C@@H]1[C@H]2C(=O)O[C@H](c3ccccc3)[C@H](c3ccccc3)N2[C@H](c2ccc(OCCO)cc2)[C@@]12C(=O)Nc1ccc(C#Cc3ccc(OC)cc3)cc12`, the z-score is 2.34. With `CN1C(=O)C2C=CC(C(O)c3cc(C(F)(F)F)cc(C(F)(F)F)c3)N(N3CCCCC3)C2C1=O` (stereo unspecified), the z-score was 1.69. The figure for `COCCOC(=O)N1C(=O)[C@@]2(c3cc(C#CCCO)ccc31)[C@H](C(=O)N1CCN(c3ncccn3)CC1)[C@H]1C(=O)O[C@H](c3ccccc3)[C@H](c3ccccc3)N1[C@@H]2c1ccccc1OCCO` is 0.335.
